The target of assay [1] is Lysosomal acid glucosylceramidase (Homo sapiens) (UniProt P04062). The assay is described as follows: Glucocerebrosidase-p2 (AID 348; in the data active = potency below about 10 µM; note: potency is the fitted concentration of half-maximal effect). Conditions: purified GBA, blue fluorogenic substrate, 40 min. The essentials:
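Normal human glucocerebrosidase (0.2 nM) with blue fluorogenic substrate (80 uM final) in citrate/phosphate pH 5.9 with 10mM sodium taurocholate, 0.01% tween-20; 40 min RT, NaOH/glycine stop; fluorescence Ex 365/Em 440; AC50 from a titration from 0.6 nM upwards.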

Assay [2] addresses Cytochrome P450 1A2 (Homo sapiens) (UniProt P05177). The assay is described as follows: p450-cyp1a2 (AID 410; calls by dose curve; note: potency is the fitted concentration of half-maximal effect;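 for activity change, negative = inhibition: -100% = full effect of reference inhibitor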). The conditions noted are these: recombinant CYP1A2, luciferin-ME demethylation, luminescence; series mostly up to 57 µM. Put shortly:
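20nM CYP1A2, 100uM Luciferin-ME (=Km), 100mM KPO4; cpd 10 min RT; +NADPH regen, 60 min RT; stop/detect 20 min; luminescence. Normalized to furafylline 57 uM = full inhibition.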

The nature of assay [3]: NFAT Signaling Pathway (AID 444).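 Note: carbachol stimulus at about its EC50 of 1 µM final; % is set by controls: 0 for no effect and ±100 for the full control effect.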 The conditions noted are these: Jurkat NFAT-bla M1, carbachol, beta-lactamase ratio, 5 h; at 7.69 µM (top of the series) unless noted. Put shortly:
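Jurkat cells carrying an NFAT-driven β-lactamase reporter and co-transfected muscarinic M1 receptor were treated with compound plus carbachol (1 uM final, an EC50 level) for 5 h at 37 °C. CCF4 loading followed for 1 h at RT; 460/530 nm ratio gave %activity.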

Assay [4] is described as follows: Stat Signaling Pathway (AID 446).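 Note: ME-180 cervical cancer cells given 40 pM IL-6 alongside compound; SIE-controlled beta-lactamase reporter measured as 460/530 nm FRET emission ratio; % is set by controls: 0 for no effect and ±100 for the full control effect.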 The conditions noted are these: ME-180 SIE beta-lactamase reporter, IL-6 stimulated, 5 h; at 7.69 µM (top of the series) unless noted. Put shortly:
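Normalization used AC90 stimulation (300 pM IL-6) and AC90 inhibition (125 nM pan-JAK inhibitor at 40 pM IL-6). The underlying signal is SIE-driven beta-lactamase in ME-180 cells after 5 h IL-6 exposure with compound.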

Assay [5] addresses Glucocorticoid receptor (Homo sapiens) (UniProt P04150). The assay is described as follows: GR-EFC Redistribution (AID 451; calls by dose curve; note: potency is the fitted concentration of half-maximal effect). The conditions noted are these: CHO-K1 GR-EFC translocation, beta-gal luminescence, 2 h. The essentials:
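CHO-K1 cells stably expressing nuclear-localized β-gal enzyme acceptor and GR fused C-terminally to the enzyme donor fragment; ligand-driven nuclear translocation restores β-gal by complementation. Compounds titrated up to 46 uM final, 2 h at 37 °C; luminescence read.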

Assay [6] addresses 3',5'-cyclic-AMP phosphodiesterase 4B (Homo sapiens) (UniProt Q07343). The assay is described as follows: qHTS Assay for Inhibitors of PDE-IV (AID 607; active = well fitted activation curve with a large enough effect in the main read-out, with a control signal flat, not every such curve was filed as active; note: % of control where 0% means no effect). The conditions noted are these: HEK293 ACTOne CNG channel cells, membrane potential fluorescence; series mostly up to 22.9 µM. Put shortly:
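HEK293 ACTOne cells with CNG channel (1000/well), endogenous PDE4; membrane potential dye, compounds up to 22.9 uM final. Fluorescence Ex 535/Em 590; RO 20-1724 (100 uM final) as reference.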
In general terms: qHTS replaces the single test concentration by a dilution series.

For assay [7], the target named is Cytochrome P450 2D6 (Homo sapiens) (UniProt P10635). The assay is described as follows: qHTS Assay for Inhibitors and Substrates of Cytochrome P450 2D6 (AID 891; active = well fitted curve in the direction sought with a large enough effect; an effect the other way counts as inactive or inconclusive; note: potency is the fitted concentration of half-maximal effect; nearly all actives have a fitted effect of over 60% in size). The conditions noted are these: recombinant CYP2D6, luciferin-ME EGE luminescence; series mostly up to 57.1 µM. The essentials:
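Luminescent read-out of luciferin formed by 5 nM human CYP2D6 demethylating 30 uM Luciferin-ME EGE (Km level) over 60 min at room temperature after NADPH regeneration addition. Data normalized to full inhibition by 1.43 uM quinidine.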

The nature of assay [8]: qHTS Assay for Lipid Storage Modulators (AID 1519; calls by dose curve). The conditions noted are these: Drosophila S3 cells, BODIPY lipid droplet/cell ratio, laser cytometry, cells loaded with oleic acid; for activity change, negative = inhibition: at 57.5 µM (top of the series). Put shortly:
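Cells seeded at 5,000 per well were treated with compounds over a concentration series and loaded with oleic acid (400 uM, as added). Lipid droplet fluorescence (488 nm excitation, 500-530 nm channel) was read by laser-scanning cytometry and normalized to 20 uM Triacsin C.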

The nature of assay [9]: Primary qHTS for small molecule stabilizers of the endoplasmic reticulum resident proteome: Secreted ER Calcium Modulated Protein (SERCaMP) assay (AID 1508630; active = well fitted curve in the direction sought with a large enough effect; an effect the other way counts as inactive or inconclusive; note: % is set by controls: 0 for no effect and ±100 for the full control effect). Conditions: SH-SY5Y GLuc-SERCaMP (Gaussia luciferase released on ER calcium loss) secretion, thapsigargin, luminescence; series mostly up to 38.4 µM. Put shortly:
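The SH-SY5Y reporter protocol was run at 3 concentrations up to 38.3 uM (primary) or 11 concentrations (follow-up): 16 h compound, 100 nM thapsigargin for 4 h, then extracellular luciferase luminescence.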

Assay [10] in a line: AP1 Signaling Pathway (AID 357).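 Note: ME-180 reporter cells stimulated with EGF at its EC50 level; % is set by controls: 0 for no effect and ±100 for the full control effect.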 Conditions: ME-180 (cervical carcinoma) AP-1-bla reporter, EGF-induced, beta-lactamase ratio, 5 h; at 7.69 µM (top of the series) unless noted. The essentials:
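Cells are seeded overnight, exposed to compound titrations and an EC50 level of EGF for 5 hours at 37 °C, then loaded with CCF4 dye for 2.5 hours. Beta-lactamase activity under the AP-1 element is read as a blue/green ratio.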

Assay [11] concerns the target Mitogen-activated protein kinase 10 (Mus musculus) (UniProt Q61831). In words: JNK3 AlphaScreen Assay (AID 530). Conditions: JNK3 lysate, c-Jun phosphorylation; series mostly up to 57.1 µM. The essentials:
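Biotinylated GST-cJun(1-79) served as substrate for JNK3 in HepG2 lysates stimulated with IL-1beta and TNF-alpha. ATP was 10 uM final, pH 7.6. Ser73 phosphorylation was quantified by AlphaScreen (680 nm excitation).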
On the technique in general: Bead proximity is the source of the signal in Alpha formats.

The target in assay [12] is Cytochrome P450 3A4 (Homo sapiens) (UniProt P08684). In words: qHTS Assay for Activators of Cytochrome P450 3A4 (AID 885; active = well fitted curve in the direction sought with a large enough effect; an effect the other way counts as inactive or inconclusive; note: nearly all actives have a fitted effect of over 65% in size). Conditions: recombinant CYP3A4, Luciferin-PPXE luminescence, 60 min; series mostly up to 57.1 µM. Put shortly:
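Human CYP3A4 dealkylates Luciferin-PPXE to luciferin, which luciferase detection converts to light. Substrate was at its KM (25uM), buffer 200mM KPO4, reaction 60 min at RT.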

For assay [13], the target named is Glucocorticoid receptor (Homo sapiens) (UniProt P04150). In words: GR-GFP Redistribution (AID 450;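 active = compounds whose dose series gives a full or clear partial fitted curve of increased nuclear translocation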; note: potency is the fitted concentration of half-maximal effect). Conditions: U2OS GR-GFP nuclear translocation, laser cytometry, 2 h.
Assay [14] deals with Cytochrome P450 2C9 (Homo sapiens) (UniProt P11712). The assay is described as follows: qHTS Assay for Inhibitors and Substrates of Cytochrome P450 2C9 (AID 883; active = well fitted curve in the direction sought with a large enough effect; an effect the other way counts as inactive or inconclusive; note: % is set by controls: 0 for no effect and ±100 for the full control effect; nearly all actives have a fitted effect of over 60% in size). The conditions noted are these: recombinant CYP2C9, luciferin-H luminescence, 60 min; series mostly up to 57.1 µM. The essentials:
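A luminogenic readout tracked human CYP2C9 (10nM) converting deoxyluciferin (100uM, at KM) in 25mM KPO4 during 60 min at 37C with regenerated NADPH. Values normalized to 57uM sulphaphenazole as complete inhibition.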

Assay [15] is described as follows: Confirmation and Secondary Assay for Modulators of Hemoglobin Beta Chain Splicing at IVS2 654 locus (AID 910; active = well fitted curve in the direction sought with a large enough effect; an effect the other way counts as inactive or inconclusive;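 note: per-well total GFP intensity by laser scanning cytometry after 2-day treatment; % of control where 0% means no effect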). The conditions noted are these: HeLa EGFP-654 splicing reporter, GFP fluorescence, 48 h; series mostly up to 38.3 µM. The essentials:
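HeLa cells stably carrying EGFP interrupted by mutant beta-globin IVS2-654 intron (CMV-driven) were treated with compound for 2 days at 37C; corrected splicing was scored as total peak GFP intensity per well (488 nm excitation, 500-520 nm emission).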

Assay [16] can be described thus: Confirmation and Secondary Assay for Modulators of Hemoglobin Beta Chain Splicing at IVS2 705 locus (AID 930; active = well fitted curve in the direction sought with a large enough effect; an effect the other way counts as inactive or inconclusive;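 note: HeLa cells stably expressing the EGFP-705 splicing reporter; GFP fluorescence per well restored by corrected splicing of the IVS2-705 intron in EGFP; % of control where 0% means no effect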). Conditions: HeLa EGFP-705 splicing reporter, GFP fluorescence, 48 h; series mostly up to 38.3 µM. The essentials:
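Per-well GFP, captured at 1 x 8 µm resolution with 488 nm excitation, served as the read-out for HeLa EGFP-705 cells incubated 2 days with test compound versus DMSO.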

The target of assay [17] is Ubiquitin carboxyl-terminal hydrolase 1 (Homo sapiens) (UniProt O94782). The assay is described as follows: Inhibitors of USP1/UAF1: Pilot qHTS (AID 504865; active = well fitted curve in the direction sought with a large enough effect; an effect the other way counts as inactive or inconclusive;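 note: rhodamine fluorescence freed from ubiquitin-rhodamine substrate followed over time; top concentration of the series differs between compounds; % is set by controls: 0 for no effect and ±100 for the full control effect; nearly all actives have a fitted effect of over 35% in size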). The conditions noted are these: purified USP1/UAF1, Ub-rhodamine cleavage fluorescence; series mostly up to 54.9 µM. The essentials:
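USP1/UAF1 complex (1nM) preincubated with compound 15 min at room temperature, then Ub-Rho substrate (150nM final) added. Fluorescence read kinetically at 480/540 nm, 6 reads every 60 seconds. Buffer: 50mM HEPES pH 7.8, 0.5mM EDTA, 0.1 mg/ml BSA, 1mM TCEP, 0.01% Tween-20.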

Setting [18] is: measured here: cell count channel max response.
[19] abbreviates: measured here: lipid channel max response.

Results filed as inconclusive are left out. Active and inactive are the calls of the source. Unless noted, calls come from the whole dose curve; as a rule, active = well fitted curve in either direction with a large enough effect (not every such curve was filed as active); inconclusive = small, poorly fitted or top-dose-only effect, or another doubt; inactive = flat fitted curve, though single readings scatter.

The values that follow come from PubChem BioAssay (NCATS).

Chain of 3',5'-cyclic-AMP phosphodiesterase 4B (Homo sapiens) (Q07343 whole entry, looked up): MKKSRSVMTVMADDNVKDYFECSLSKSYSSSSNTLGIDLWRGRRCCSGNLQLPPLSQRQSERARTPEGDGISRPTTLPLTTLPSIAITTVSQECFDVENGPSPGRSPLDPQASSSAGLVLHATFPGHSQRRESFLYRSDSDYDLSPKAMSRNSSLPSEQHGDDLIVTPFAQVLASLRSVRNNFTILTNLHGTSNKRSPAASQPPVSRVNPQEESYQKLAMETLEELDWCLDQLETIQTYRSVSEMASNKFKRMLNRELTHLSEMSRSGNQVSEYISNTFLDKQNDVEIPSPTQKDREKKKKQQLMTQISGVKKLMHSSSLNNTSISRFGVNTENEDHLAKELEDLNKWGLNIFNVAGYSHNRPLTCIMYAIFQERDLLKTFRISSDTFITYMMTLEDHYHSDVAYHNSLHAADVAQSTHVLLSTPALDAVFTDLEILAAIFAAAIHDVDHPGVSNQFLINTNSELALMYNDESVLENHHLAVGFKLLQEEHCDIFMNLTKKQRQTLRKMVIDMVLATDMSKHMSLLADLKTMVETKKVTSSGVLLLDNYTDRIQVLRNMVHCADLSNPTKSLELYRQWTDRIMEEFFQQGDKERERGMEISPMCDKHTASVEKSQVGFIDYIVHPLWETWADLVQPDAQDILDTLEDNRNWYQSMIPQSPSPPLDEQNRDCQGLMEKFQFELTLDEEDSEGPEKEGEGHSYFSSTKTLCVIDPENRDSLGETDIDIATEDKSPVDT
Chain of Cytochrome P450 1A2 (Homo sapiens) (P05177 whole entry, looked up): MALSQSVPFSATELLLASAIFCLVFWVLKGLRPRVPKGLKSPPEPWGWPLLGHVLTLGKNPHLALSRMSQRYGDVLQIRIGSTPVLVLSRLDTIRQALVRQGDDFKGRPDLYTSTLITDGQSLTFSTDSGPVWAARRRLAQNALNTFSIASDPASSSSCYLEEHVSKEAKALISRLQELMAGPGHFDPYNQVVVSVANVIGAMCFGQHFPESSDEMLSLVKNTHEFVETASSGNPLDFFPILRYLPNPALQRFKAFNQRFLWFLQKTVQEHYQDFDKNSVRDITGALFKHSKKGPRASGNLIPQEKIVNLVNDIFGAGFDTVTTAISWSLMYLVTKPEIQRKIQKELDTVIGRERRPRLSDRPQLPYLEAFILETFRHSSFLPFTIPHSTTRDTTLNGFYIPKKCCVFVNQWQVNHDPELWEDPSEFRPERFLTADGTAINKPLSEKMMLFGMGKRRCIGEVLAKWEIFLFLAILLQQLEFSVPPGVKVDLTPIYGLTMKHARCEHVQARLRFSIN
Chain of Glucocorticoid receptor (Homo sapiens) (P04150 whole entry, looked up, the tested form may be a part): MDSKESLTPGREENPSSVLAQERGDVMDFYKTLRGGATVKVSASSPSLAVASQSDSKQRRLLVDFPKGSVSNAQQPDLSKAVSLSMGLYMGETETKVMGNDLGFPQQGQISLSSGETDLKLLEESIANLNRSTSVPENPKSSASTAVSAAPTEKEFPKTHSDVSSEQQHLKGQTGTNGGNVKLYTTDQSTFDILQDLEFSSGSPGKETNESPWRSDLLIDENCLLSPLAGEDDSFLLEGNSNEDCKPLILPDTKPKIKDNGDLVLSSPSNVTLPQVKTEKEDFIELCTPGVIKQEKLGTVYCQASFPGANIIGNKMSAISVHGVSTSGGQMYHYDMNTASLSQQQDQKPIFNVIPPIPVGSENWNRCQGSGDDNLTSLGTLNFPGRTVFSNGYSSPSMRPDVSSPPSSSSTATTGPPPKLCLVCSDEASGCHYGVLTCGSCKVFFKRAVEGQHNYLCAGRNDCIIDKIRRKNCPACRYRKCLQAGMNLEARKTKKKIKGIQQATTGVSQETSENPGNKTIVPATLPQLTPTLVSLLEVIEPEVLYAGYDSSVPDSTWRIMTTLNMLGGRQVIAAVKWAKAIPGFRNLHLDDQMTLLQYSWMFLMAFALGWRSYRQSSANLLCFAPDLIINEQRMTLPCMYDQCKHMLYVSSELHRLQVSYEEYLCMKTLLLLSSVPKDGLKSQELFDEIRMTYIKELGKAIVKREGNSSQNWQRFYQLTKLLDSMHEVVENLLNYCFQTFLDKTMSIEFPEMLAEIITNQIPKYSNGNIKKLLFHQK
Chain of Cytochrome P450 2D6 (Homo sapiens) (P10635 whole entry, looked up): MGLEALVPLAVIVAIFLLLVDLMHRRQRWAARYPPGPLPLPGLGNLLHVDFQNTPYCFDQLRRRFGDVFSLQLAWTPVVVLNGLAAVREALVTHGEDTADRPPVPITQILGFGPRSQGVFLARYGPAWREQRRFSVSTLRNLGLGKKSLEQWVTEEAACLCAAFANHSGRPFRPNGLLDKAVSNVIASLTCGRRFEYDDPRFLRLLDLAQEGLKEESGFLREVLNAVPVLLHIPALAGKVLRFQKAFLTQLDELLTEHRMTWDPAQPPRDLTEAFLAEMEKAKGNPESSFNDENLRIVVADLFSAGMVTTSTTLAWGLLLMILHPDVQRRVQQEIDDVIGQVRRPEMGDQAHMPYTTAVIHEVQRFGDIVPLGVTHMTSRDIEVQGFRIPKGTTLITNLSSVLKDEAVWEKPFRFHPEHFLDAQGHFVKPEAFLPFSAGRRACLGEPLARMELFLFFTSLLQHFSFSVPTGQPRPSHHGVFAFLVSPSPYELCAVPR
Chain of Cytochrome P450 3A4 (Homo sapiens) (P08684 whole entry, looked up): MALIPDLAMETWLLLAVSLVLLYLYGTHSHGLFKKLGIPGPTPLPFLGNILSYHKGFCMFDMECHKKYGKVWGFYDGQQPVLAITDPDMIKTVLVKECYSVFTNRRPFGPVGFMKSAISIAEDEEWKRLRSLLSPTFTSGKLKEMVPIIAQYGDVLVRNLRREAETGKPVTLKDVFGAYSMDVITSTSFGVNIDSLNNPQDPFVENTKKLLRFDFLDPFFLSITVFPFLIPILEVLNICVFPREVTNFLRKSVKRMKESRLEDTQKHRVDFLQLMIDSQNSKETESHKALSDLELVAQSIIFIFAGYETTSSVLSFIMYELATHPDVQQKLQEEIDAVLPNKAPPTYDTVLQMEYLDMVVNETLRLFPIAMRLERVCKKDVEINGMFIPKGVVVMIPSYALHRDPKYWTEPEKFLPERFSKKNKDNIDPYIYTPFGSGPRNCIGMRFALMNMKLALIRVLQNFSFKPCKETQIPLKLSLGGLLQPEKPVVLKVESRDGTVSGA
Chain of Lysosomal acid glucosylceramidase (Homo sapiens) (P04062 whole entry, looked up): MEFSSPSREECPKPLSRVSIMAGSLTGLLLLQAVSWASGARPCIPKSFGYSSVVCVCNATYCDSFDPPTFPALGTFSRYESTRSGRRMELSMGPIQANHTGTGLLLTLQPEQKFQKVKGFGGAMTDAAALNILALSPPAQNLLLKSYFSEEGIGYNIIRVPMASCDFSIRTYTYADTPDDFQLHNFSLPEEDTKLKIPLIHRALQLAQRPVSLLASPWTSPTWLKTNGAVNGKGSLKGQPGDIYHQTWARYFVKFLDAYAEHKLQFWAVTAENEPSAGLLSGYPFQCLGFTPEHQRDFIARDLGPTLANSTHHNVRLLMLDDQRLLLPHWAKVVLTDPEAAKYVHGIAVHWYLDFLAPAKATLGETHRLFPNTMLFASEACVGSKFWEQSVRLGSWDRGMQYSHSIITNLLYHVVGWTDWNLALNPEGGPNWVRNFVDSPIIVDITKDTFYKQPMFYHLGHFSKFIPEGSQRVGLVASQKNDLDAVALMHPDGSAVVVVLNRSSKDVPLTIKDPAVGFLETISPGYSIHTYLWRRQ
Chain of Cytochrome P450 2C9 (Homo sapiens) (P11712 whole entry, looked up): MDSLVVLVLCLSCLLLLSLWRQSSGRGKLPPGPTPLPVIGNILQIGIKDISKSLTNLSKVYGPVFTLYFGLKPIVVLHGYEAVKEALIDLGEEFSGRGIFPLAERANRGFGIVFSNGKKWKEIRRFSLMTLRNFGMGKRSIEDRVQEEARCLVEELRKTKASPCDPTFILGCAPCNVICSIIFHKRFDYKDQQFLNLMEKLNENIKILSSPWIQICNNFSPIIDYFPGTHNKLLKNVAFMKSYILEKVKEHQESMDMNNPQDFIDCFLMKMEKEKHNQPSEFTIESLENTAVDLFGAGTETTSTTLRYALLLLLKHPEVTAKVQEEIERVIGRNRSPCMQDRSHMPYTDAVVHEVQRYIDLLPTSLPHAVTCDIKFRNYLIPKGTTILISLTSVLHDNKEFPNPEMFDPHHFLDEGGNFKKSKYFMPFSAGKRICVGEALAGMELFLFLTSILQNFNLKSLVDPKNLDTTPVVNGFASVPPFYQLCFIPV
Chain of Ubiquitin carboxyl-terminal hydrolase 1 (Homo sapiens) (O94782 whole entry, looked up): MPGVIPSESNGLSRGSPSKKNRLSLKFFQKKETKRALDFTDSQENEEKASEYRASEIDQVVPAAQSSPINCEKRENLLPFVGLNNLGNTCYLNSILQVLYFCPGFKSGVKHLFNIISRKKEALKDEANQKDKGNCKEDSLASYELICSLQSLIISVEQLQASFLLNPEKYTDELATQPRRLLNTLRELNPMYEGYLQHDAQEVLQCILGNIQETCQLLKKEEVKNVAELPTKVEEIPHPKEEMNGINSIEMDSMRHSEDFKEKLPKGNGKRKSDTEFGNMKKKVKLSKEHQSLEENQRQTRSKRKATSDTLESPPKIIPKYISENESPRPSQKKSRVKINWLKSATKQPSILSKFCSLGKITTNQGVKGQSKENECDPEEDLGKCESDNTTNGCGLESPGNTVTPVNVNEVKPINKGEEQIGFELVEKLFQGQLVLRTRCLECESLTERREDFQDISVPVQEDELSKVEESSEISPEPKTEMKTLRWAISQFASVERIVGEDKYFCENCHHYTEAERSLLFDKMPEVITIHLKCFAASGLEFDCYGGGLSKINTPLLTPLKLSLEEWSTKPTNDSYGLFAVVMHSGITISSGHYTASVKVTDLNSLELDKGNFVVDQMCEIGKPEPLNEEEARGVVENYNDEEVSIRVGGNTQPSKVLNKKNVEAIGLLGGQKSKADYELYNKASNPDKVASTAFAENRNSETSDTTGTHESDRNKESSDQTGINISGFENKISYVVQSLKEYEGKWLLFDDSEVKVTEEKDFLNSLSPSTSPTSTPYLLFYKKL

Turning to `O=C(c1ccncc1)N1CCC2(CC1)CCN(c1cccc(-c3ccccc3)c1)CC2`, the Potency in assay [1] is > 11.4 µM (inactive); in assay [2], 20 µM (active); in [5], > 46 µM (inactive); in [7], 7.94 µM (active). The values for the activity change, negative = inhibition in [3] and in [8] were 4.67% (inactive) and 1.19% (inactive), respectively. Moreover, in assay [4], the activity, negative = inhibition was -12.5% (inactive). Moreover, the Potency entry in assay [6] and in [9] was “inactive” in each case. Further, the results for the max response in assay [8] (setting [18]) and in assay [8] (setting [19]) were 19.1% and 21.6%, respectively.

With `COCC(=O)N1CCC[C@@]2(CCN(Cc3ccccc3)C2)C1`, the Potency in assay [1] is > 11.4 µM (inactive); in assay [7] it was 6.31 µM (active). Further, the activity change, negative = inhibition in [10] was -0.884% (inactive); in assay [3], 19.9% (inactive); in [8], 4% (inactive). Moreover, the Potency entry in [2], in [6], in [12] and in [9] was “inactive” throughout. The activity, negative = inhibition in assay [4] was 7.86% (inactive). Moreover, the compound was called inactive in [11]. Besides, the values for the max response in assay [8] (setting [18]) and in assay [8] (setting [19]) were 6.62% and 13.4%, respectively.

As for `Cc1noc(C)c1C(=O)N1CCC2(CCN(Cc3cc(C(F)(F)F)cc(C(F)(F)F)c3)CC2)CC1`, the Potency in assay [1] is > 11.4 µM (inactive); in [5], > 46 µM (inactive). Further, the Potency result in assay [2], in assay [6] and in assay [9] was “inactive” in each case. Moreover, the activity change, negative = inhibition in assay [3] is -22.4% (inactive); in assay [8], 2.45% (inactive). In addition, the activity, negative = inhibition in assay [4] is -0.996% (inactive). For the same compound, the results for the max response in assay [8] (setting [18]) and in [8] (setting [19]) were -5.2% and -1.09%, respectively.

For `COc1ccc(NC(=O)N2CC[C@@]3(CCCN(C(=O)c4ccc(OC)cc4)C3)C2)cc1`, the figures for the Potency in assay [1] and in assay [2] were > 11.4 µM (inactive) and 25.1 µM (active), respectively. For the same compound, the results for the activity change, negative = inhibition in assay [10], in [3] and in [8] were 5.18% (inactive), 10.5% (inactive) and 3.11% (inactive), respectively. Moreover, the activity, negative = inhibition in assay [4] was 2.5% (inactive). Moreover, the outcome in [11] was inactive. For the same compound, the Potency result in [6], in [12] and in assay [9] was “inactive” in each case. Besides, the max response in [8] (setting [18]) stood at 22%; in assay [8] (setting [19]) it was 26.4%.

Turning to `O=C(Nc1cccc(F)c1)N1CCCC2(CCN(S(=O)(=O)c3ccccc3)CC2)C1`, the Potency in [1] was > 11.4 µM (inactive); in assay [5] it was > 46 µM (inactive). Also, the Potency result in assay [2], in assay [6] and in assay [9] was “inactive” each time. In addition, the activity change, negative = inhibition in [3] is -29.9% (inactive); in [8], 1.65% (inactive). In addition, in assay [4], the activity, negative = inhibition was -7.25% (inactive). In assay [11], the call was inactive. Besides, the max response in assay [8] (setting [18]) was found to be 13.8%; in assay [8] (setting [19]) it was 17.3%.

`CS(=O)(=O)N1CCC[C@@]2(CCN(Cc3ccccc3)C2)C1`: the Potency in assay [1] is > 11.4 µM (inactive); in assay [5], > 46 µM (inactive). Also, the activity change, negative = inhibition in assay [10] is 0.761% (inactive); in assay [3], 1.85% (inactive); in assay [8], 2.55% (inactive). Besides, the activity, negative = inhibition in [4] is 23.6% (inactive). Also, the outcome in assay [11] was inactive. For the same compound, the Potency result in assay [6] and in [9] was “inactive” each time. For the same compound, the max response was 2.42% in assay [8] (setting [18]) and 7.6% in [8] (setting [19]).

For the compound `CN(C)Cc1ccccc1-c1cc(NC2CC2)ncn1`, the activity change, negative = inhibition in assay [10] was -5.78% (inactive); in assay [3] it was -10% (inactive); in assay [14] it was 5.15% [at 2.29 µM] (inactive); in assay [8] it was 8.29% (inactive). Further, the Potency in assay [2] is 12.6 µM (active); in [13], > 46 µM (inactive); in [5] it was > 46 µM (inactive); in assay [7] it was 0.0398 µM (active). In addition, the activity, negative = inhibition in assay [4] was 12.3% (inactive). Besides, the compound was classed as inactive in assay [11], in assay [15] and in [16]. Besides, the Potency entry in assay [6], in assay [12], in assay [17] and in assay [9] was “inactive” throughout. For the same compound, the max response in [8] (setting [18]) came out at 13%; in assay [8] (setting [19]), 22.4%.
